From PubChem BioAssay (Tox21)
Records with an inconclusive call do not appear. Activity calls are given as the source filed them. Unless noted, calls come from the whole dose curve; as a rule, active = well fitted curve in the direction sought with a large enough effect in the repeat runs; inconclusive = weak or mixed curves; inactive = no such curve, though single readings can be large; an effect the other way counts as inactive or inconclusive.

Experiments:
[1] = qHTS assay to identify small molecule agonists of the peroxisome proliferator-activated receptor delta (PPARd) signaling pathway - cell viability counter screen (AID 743211); note: % is set by controls: 0 for no effect and ±100 for the full control effect; nearly all actives have a fitted effect of over 55% in size
In short: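 In the same wells used for beta-lactamase reporter measurement, cytotoxicity is scored by CellTiter-Glo. HEK293H PPARd-bla cells receive compound for 17 h at 37C following a 5 h settling period.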

[2] = target: Peroxisome proliferator-activated receptor delta (Homo sapiens) (UniProt Q03181); experiment: qHTS assay to identify small molecule agonists of the peroxisome proliferator-activated receptor delta (PPARd) signaling pathway (AID 743212; calls by dose curve;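 note: HEK293H cells with PPARd UAS beta-lactamase reporter GeneBLAzer system; % is set by controls: 0 for no effect and ±100 for the full control effect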)
Chain of Peroxisome proliferator-activated receptor delta (Homo sapiens) (Q03181 whole entry, looked up): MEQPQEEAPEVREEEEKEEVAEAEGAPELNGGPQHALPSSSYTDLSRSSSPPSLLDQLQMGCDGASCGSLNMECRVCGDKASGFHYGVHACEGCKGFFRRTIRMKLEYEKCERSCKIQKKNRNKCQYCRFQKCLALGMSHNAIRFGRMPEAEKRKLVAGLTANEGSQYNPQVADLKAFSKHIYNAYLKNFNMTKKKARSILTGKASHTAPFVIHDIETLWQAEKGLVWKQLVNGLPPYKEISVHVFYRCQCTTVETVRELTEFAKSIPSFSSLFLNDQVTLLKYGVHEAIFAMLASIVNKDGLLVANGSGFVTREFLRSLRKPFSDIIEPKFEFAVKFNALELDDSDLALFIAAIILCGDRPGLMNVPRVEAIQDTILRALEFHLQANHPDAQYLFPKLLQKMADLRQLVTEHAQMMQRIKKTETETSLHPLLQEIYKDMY
In short: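 Beta-lactamase reporter read by fluorescence (LiveBLAzer B/G FRET, 2 h, room temperature). Test agents, in DMSO, incubated at 37 C with PPARd-bla HEK293H cells.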

[3] = qHTS assay to identify small molecule antagonists of the peroxisome proliferator-activated receptor delta (PPARd) signaling pathway - cell viability counter screen (AID 743213); note: % is set by controls: 0 for no effect and ±100 for the full control effect; nearly all actives have a fitted effect of over 50% in size
In short: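 HEK293H PPARd UAS-bla cells, 5 h pre-incubation, compound + L165041 300 nM final, 17 h 37 C; B/G FRET substrate 2 h RT; then CellTiter-Glo 30 min RT, luminescence.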

[4] = target: Peroxisome proliferator-activated receptor delta (Homo sapiens) (UniProt Q03181); experiment: qHTS assay to identify small molecule antagonists of the peroxisome proliferator-activated receptor delta (PPARd) signaling pathway (AID 743215; active = well fitted inhibition curve with a large enough effect in the signal ratio in the repeat runs, not every such curve was filed as active; the % refers to the signal ratio;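 note: cells stimulated with agonist L165041 at 300 nM final during compound exposure; series mostly up to about 62 µM; % is set by controls: 0 for no effect and ±100 for the full control effect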)
In short: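 Plated HEK293H PPARd-bla cells rested 5 h at 37 C and 5% CO2. Compound, then agonist L165041 at 300 nM final, was added; 17 h at 37 C followed. Substrate loading, 2 h room temperature, fluorescence measured.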

[5] = target: Bile acid receptor (Homo sapiens) (UniProt Q96RI1); experiment: qHTS assay to identify small molecule antagonists of the farnesoid-X-receptor (FXR) signaling pathway (AID 743217; active = well fitted inhibition curve with a large enough effect in the signal ratio in the repeat runs, not every such curve was filed as active; the % refers to the signal ratio; note: % is set by controls: 0 for no effect and ±100 for the full control effect)
Chain of Bile acid receptor (Homo sapiens) (Q96RI1 whole entry, looked up): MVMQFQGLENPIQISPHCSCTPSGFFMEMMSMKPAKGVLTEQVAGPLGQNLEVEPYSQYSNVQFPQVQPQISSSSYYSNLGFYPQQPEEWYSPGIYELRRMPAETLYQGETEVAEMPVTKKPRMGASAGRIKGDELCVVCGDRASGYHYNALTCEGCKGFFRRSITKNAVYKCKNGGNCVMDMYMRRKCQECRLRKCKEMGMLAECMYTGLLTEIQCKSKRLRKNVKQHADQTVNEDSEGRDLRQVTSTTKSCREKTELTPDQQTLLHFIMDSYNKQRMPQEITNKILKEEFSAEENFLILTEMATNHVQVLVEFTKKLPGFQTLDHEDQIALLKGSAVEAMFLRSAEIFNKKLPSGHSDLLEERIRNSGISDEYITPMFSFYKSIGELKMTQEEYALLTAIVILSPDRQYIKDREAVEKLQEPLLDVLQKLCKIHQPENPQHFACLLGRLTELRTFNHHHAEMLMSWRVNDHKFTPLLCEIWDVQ
In short: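 Screen of the Tox21 10K library in quantitative HTS format using FXR-UAS-bla HEK 293T reporter cells. Agonist chenodeoxycholic acid, 50 uM final, added with compounds; 16 h incubation at 37 °C; beta-lactamase FRET fluorescence measured.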

[6] = qHTS assay to identify small molecule agonists of the farnesoid-X-receptor (FXR) signaling pathway - cell viability counter screen (AID 743218); note: % is set by controls: 0 for no effect and ±100 for the full control effect; nearly all actives have a fitted effect of over 45% in size
In short: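 Viability of FXR-bla HEK 293T cells is measured by ATP-based CellTiter-Glo luminescence following 16 h compound treatment at 37 C and a prior 2 h room-temperature beta-lactamase substrate step.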

[7] = target: Bile acid receptor (Homo sapiens) (UniProt Q96RI1); experiment: qHTS assay to identify small molecule agonists of the farnesoid-X-receptor (FXR) signaling pathway (AID 743220; active = well fitted activation curve with a large enough effect in the signal ratio in the repeat runs, not every such curve was filed as active; the % refers to the signal ratio; note: % is set by controls: 0 for no effect and ±100 for the full control effect)
In short: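 FXR-UAS-bla HEK 293T cells carrying a UAS-driven beta-lactamase reporter were plated for 5 h at 37C/5% CO2, then exposed to DMSO-dissolved Tox21 10K compounds for 16 h at 37C. A LiveBLAzer B/G FRET substrate was loaded for 2 h at room temperature before fluorescence reading.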

[8] = qHTS assay to identify small molecule antagonists of the farnesoid-X-receptor (FXR) signaling pathway - cell viability counter screen (AID 743221; active = well fitted cell-killing curve with a large enough effect in the repeat runs, not every such curve was filed as active; note: % is set by controls: 0 for no effect and ±100 for the full control effect; nearly all actives have a fitted effect of over 50% in size)
In short: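 Here viability was scored by luminescence after CellTiter-Glo addition to wells already read for beta-lactamase. Prior treatment: compound plus CDCA (50 uM final), 16 h, 37 C, HEK 293T FXR-bla cells.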

[9] = target: Vitamin D3 receptor (Homo sapiens) (UniProt P11473); experiment: qHTS assay to identify small molecule agonists of the vitamin D receptor (VDR) signaling pathway (AID 743222; calls by dose curve; note: % is set by controls: 0 for no effect and ±100 for the full control effect)
Chain of Vitamin D3 receptor (Homo sapiens) (P11473 whole entry, looked up): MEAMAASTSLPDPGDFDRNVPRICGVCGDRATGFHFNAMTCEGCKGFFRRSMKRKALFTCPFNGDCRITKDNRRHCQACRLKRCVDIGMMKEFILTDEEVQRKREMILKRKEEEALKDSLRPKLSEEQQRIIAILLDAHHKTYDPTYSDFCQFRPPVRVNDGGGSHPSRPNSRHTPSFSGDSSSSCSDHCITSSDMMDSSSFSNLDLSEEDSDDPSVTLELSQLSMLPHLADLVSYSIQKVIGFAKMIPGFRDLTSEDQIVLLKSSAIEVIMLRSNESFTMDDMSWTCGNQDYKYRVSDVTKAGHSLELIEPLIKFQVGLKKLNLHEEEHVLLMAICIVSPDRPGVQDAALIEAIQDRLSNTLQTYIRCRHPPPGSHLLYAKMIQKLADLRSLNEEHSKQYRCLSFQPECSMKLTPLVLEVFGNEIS
In short: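 Fluorescence from cleaved LiveBLAzer B/G FRET substrate served as readout. VDR-bla cells had been treated 16 h at 37C with test compounds in DMSO, following a 4 h settling period, and substrate was loaded for 2 h at RT.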

[10] = target: Vitamin D3 receptor (Homo sapiens) (UniProt P11473); experiment: qHTS assay to identify small molecule antagonists of the vitamin D receptor (VDR) signaling pathway (AID 743223; active = well fitted inhibition curve with a large enough effect in the signal ratio in the repeat runs, not every such curve was filed as active; the % refers to the signal ratio; note: % is set by controls: 0 for no effect and ±100 for the full control effect)
In short: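 Inhibition of agonist-driven VDR signalling is scored in VDR-bla cells: 3 nM final 1alpha,25-dihydroxyvitamin D3 plus compound, 16 h at 37C, then beta-lactamase detection by FRET substrate fluorescence after 2 h.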

[11] = qHTS assay to identify small molecule agonists of the vitamin D receptor (VDR) signaling pathway - cell viability counter screen (AID 743224); note: series mostly up to about 63 µM; % is set by controls: 0 for no effect and ±100 for the full control effect; nearly all actives have a fitted effect of over 50% in size
In short: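 Compounds were pin-transferred onto VDR-bla cells plated 4 h earlier; following 16 h incubation at 37C, cell viability was quantified by CellTiter-Glo luminescence after 30 min at room temperature.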

[12] = qHTS assay to identify small molecule antagonists of the vitamin D receptor (VDR) signaling pathway - cell viability counter screen (AID 743225); note: % is set by controls: 0 for no effect and ±100 for the full control effect; nearly all actives have a fitted effect of over 50% in size
In short: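 Compounds were pinned onto VDR-bla HEK 293T cells together with 1-alpha,25-dihydroxyvitamin D3 at 3 nM final. After 16 h at 37C and 5% CO2 plus the reporter readout, cell viability was measured by CellTiter-Glo luminescence (30 min, room temperature).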

[13] = qHTS assay to identify small molecule agonists of the NFkB signaling pathway (AID 1159509; active = well fitted curve in the direction sought with a large enough effect in the signal ratio in the repeat runs, not every such curve was filed as active; the % refers to the signal ratio)
In short: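 Beta-lactamase reporter assay run in quantitative high-throughput format on an NF-kB-responsive ME-180 line, with 5 hr compound treatment and a FRET-based blue/green fluorescence readout.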

[14] = qHTS assay to identify small molecule agonists of the NFkB signaling pathway - cell viability counter screen (AID 1159515; calls by dose curve; note: series mostly up to about 61 µM; % is set by controls: 0 for no effect and ±100 for the full control effect; nearly all actives have a fitted effect of over 55% in size)
In short: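 Parallel cytotoxicity counter screen in ME-180 cells carrying an NFkB-response-element beta-lactamase reporter, 2,000 cells/well. Compound exposure lasted 5 hr at 37 C, 5% CO2. Cell viability was quantified by CellTiter-Glo luminescence.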

[15] = qHTS assay to identify small molecule agonists of the endoplasmic reticulum stress response signaling pathway - cell viability counter screen (AID 1159517; calls by dose curve)
In short: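 Cytotoxicity of test compounds toward ESRE-bla HeLa cells was assessed after 5 hr exposure. The luminescent CellTiter-Glo signal was measured 30 min after reagent addition.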

[16] = qHTS assay to identify small molecule antagonists of the retinoid-related orphan receptor gamma (ROR-gamma) signaling pathway - cell viability counter screen (AID 1159520)
In short: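 Tet-on ROR gamma CHO cells (1,000/well) were plated 4 hr, given compounds in DMSO for 2 hr at 37 C, then induced with 1 uM final doxycycline for 16 hr. Viability was read as ATP by CellTiter-Glo luminescence after 30 min.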

[17] = target: Nuclear receptor ROR-gamma (Homo sapiens) (UniProt P51449); experiment: qHTS assay to identify small molecule antagonists of the retinoid-related orphan receptor gamma (ROR-gamma) signaling pathway (AID 1159521)
In short: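 Test compounds were applied to Tet-on RORγ CHO cells 2 h ahead of doxycycline hyclate (1 uM final). Luciferase reporter activity was quantified by luminescence after 16 h at 37 C and 5% CO2.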

[18] = qHTS assay to identify small molecule agonists of the AP-1 signaling pathway - cell viability counter screen (AID 1159525; calls by dose curve; note: nearly all actives have a fitted effect of over 55% in size)
In short: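 Each titration point was normalised to DMSO and tetra n-octyl ammonium bromide controls. The read was Cell Titer Glo luminescence after 30 min at RT, following 5 h compound exposure of ME-180 AP-1-bla cells at 37 °C.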

[19] = qHTS assay to identify small molecule agonists of the AP-1 signaling pathway (AID 1159526; calls by dose curve; note: % is set by controls: 0 for no effect and ±100 for the full control effect)
[20] = qHTS assay to identify small molecule agonists of the endoplasmic reticulum stress response signaling pathway (AID 1159516; active = well fitted activation curve with a large enough effect in the signal ratio in the repeat runs, not every such curve was filed as active; the % refers to the signal ratio; note: % is set by controls: 0 for no effect and ±100 for the full control effect)
In short: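 Using a HeLa line with an ESRE-driven beta-lactamase gene, agonist activity was measured by FRET substrate fluorescence (460 and 530 nm emission) after cells were treated with compounds for 5 hr at 37 C and 5% CO2.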

C[CH2][Ge]([Cl])([CH2]C)[CH2]C
inactive: outcome [1] | outcome [2] | outcome [3] | outcome [4] | outcome [5] | Potency [6] | outcome [7] | outcome [8] | outcome [9] | outcome [10] | outcome [11] | outcome [12] | outcome [13] | outcome [14] | outcome [15] | outcome [16] | outcome [17] | outcome [18] | outcome [19]

O=C(O)C(=O)Nc1cccc(-c2nn[nH]n2)c1
inactive: outcome [1] | outcome [2] | outcome [3] | outcome [4] | outcome [5] | Potency [6] | outcome [7] | outcome [8] | outcome [9] | outcome [10] | outcome [11] | outcome [13] | outcome [20] | outcome [15] | outcome [16] | outcome [17] | outcome [18] | outcome [19]

Nc1ccc(S(=O)(=O)NC(=O)c2ccccc2)cc1
inactive: outcome [1] | outcome [2] | outcome [3] | outcome [4] | outcome [8] | outcome [11] | outcome [12] | outcome [13] | outcome [14] | outcome [15] | outcome [16] | outcome [17] | outcome [18] | outcome [19]

CC(C)COC(=O)CC(C(=O)OCC(C)C)S(=O)(=O)O (stereo not drawn)
inactive: outcome [1] | outcome [2] | outcome [3] | Potency [6] | outcome [8] | outcome [9] | outcome [11] | outcome [12] | outcome [13] | outcome [14] | outcome [15] | outcome [16] | outcome [17] | outcome [18] | outcome [19]

CC(=O)c1ccc2c(c1)CCCC2
inactive: outcome [1] | outcome [2] | outcome [3] | outcome [4] | Potency [6] | outcome [8] | outcome [9] | outcome [13] | outcome [14] | outcome [15] | outcome [16] | outcome [17] | outcome [18] | outcome [19]

C=CCCCCCCCCCCC
inactive: activity change, negative = cytotoxicity [1] -1.9% [at 5.95 µM] | activation [2] -5.08% [at 5.95 µM] | ratio activity, negative = inhibition [4] 0.24% [at 6.26 µM] | viability change, negative = cytotoxic [6] 33.3% [at 5.95 µM] | activity change, negative = cytotoxicity [8] 11.4% [at 5.95 µM] | activation [9] -2.3% [at 6.01 µM] | activity change, negative = inhibition [10] 4.12% [at 6.95 µM] | activity change, negative = cytotoxicity [11] -9.89% [at 5.95 µM] | viability change, negative = cytotoxic [12] 5.49% [at 6.95 µM] | activation [13] 0.0657% [at 6.95 µM] | activity, negative = cytotoxic [14] -9.69% [at 6.95 µM] | activity change, negative = cytotoxicity [15] -0.545% [at 6.95 µM] | activity, negative = cytotoxicity [16] 3.91% [at 8.39 µM] | activity change, negative = inhibition [17] -1.42% [at 8.39 µM] | viability change, negative = cytotoxic [18] 9.65% [at 6.97 µM] | activation [19] -2.43% [at 6.97 µM]

Nc1cc(C(=O)O)ccc1Cl
inactive: outcome [1] | outcome [2] | outcome [3] | outcome [4] | outcome [5] | Potency [6] | outcome [7] | outcome [8] | outcome [9] | outcome [10] | outcome [11] | outcome [12] | outcome [13] | outcome [20] | outcome [15] | outcome [16] | outcome [17] | outcome [18] | outcome [19]

NC(=O)NNC(N)=O
inactive: outcome [1] | outcome [2] | outcome [3] | outcome [4] | outcome [5] | Potency [6] | outcome [7] | outcome [8] | outcome [9] | outcome [12] | outcome [13] | outcome [20] | outcome [15] | outcome [16] | outcome [17] | outcome [18] | outcome [19]

Cc1oc(=O)oc1CN1CCN(c2cc3c(cc2F)c(=O)c(C(=O)O)c2n3C(C)S2)CC1 (stereo not drawn)
inactive: outcome [1] | outcome [2] | outcome [3] | outcome [4] | Potency [6] | outcome [8] | outcome [9] | outcome [10] | outcome [11] | outcome [13] | outcome [14] | outcome [15] | outcome [16] | outcome [17] | outcome [18] | outcome [19]

CCN(CCO)c1cccc(C)c1
inactive: outcome [1] | outcome [2] | outcome [3] | outcome [4] | outcome [5] | outcome [7] | outcome [8] | outcome [11] | outcome [13] | outcome [14] | outcome [15] | outcome [16] | outcome [17] | outcome [18] | outcome [19]

Cc1c(C(C)C)c(=O)n(-c2ccccc2)n1C
inactive: outcome [1] | Potency [6] | outcome [8] | outcome [9] | outcome [10] | outcome [11] | outcome [13] | outcome [14] | outcome [15] | outcome [16] | outcome [17] | outcome [18] | outcome [19]

COc1ccc(/C=N/NC(=O)c2ccncc2)cc1OC
inactive: outcome [1] | outcome [2] | outcome [3] | outcome [4] | Potency [6] | outcome [8] | outcome [11] | outcome [12] | outcome [13] | outcome [14] | outcome [15] | outcome [16] | outcome [17] | outcome [18] | outcome [19]

CC(C)CCC(=O)CCC(C)C
inactive: outcome [1] | outcome [3] | Potency [6] | outcome [8] | outcome [9] | outcome [10] | outcome [11] | outcome [13] | outcome [14] | outcome [15] | outcome [16] | outcome [17] | outcome [18] | outcome [19]

O=C(/C=C/c1ccccc1)NCCO
inactive: outcome [1] | outcome [2] | outcome [3] | outcome [4] | Potency [6] | outcome [8] | outcome [9] | outcome [10] | outcome [12] | outcome [13] | outcome [14] | outcome [15] | outcome [16] | outcome [17] | outcome [18] | outcome [19]

COCC(=O)Nc1c(I)c(C(=O)NCC(O)CO)c(I)c(C(=O)N(C)CC(O)CO)c1I (stereo not drawn)
inactive: outcome [1] | outcome [2] | outcome [3] | outcome [4] | Potency [6] | outcome [8] | outcome [11] | outcome [12] | outcome [13] | outcome [14] | outcome [15] | outcome [16] | outcome [17] | outcome [18] | outcome [19]

C=CCOc1c(Br)cc(Br)cc1Br
inactive: outcome [5] | outcome [7] | outcome [9] | outcome [11] | outcome [12] | outcome [13] | outcome [14] | outcome [15] | outcome [16] | outcome [17] | outcome [18] | outcome [19]

O=C(CN1CCN(Cc2ccc3c(c2)OCO3)CC1)N1c2ccccc2Sc2ccccc21
inactive: outcome [1] | outcome [3] | Potency [6] | outcome [8] | outcome [9] | outcome [10] | outcome [11] | outcome [12] | outcome [13] | outcome [14] | outcome [15] | outcome [16] | outcome [17] | outcome [18] | outcome [19]
